High-throughput results from PubChem.
An excerpt weighted towards active compounds, which were near 3.7% of everything screened.
Autofluor counter: compound fluorescence in toxin protease inhibitor counterscreen | compound autofluorescence counterscreen, microsphere flow cytometry; hits give high values | fluorescence intensity (concentration not given with the values) | 360,000 compounds, 3.1% hits; in the data active = fluorescence intensity above about 16000; inconclusive = no clear call, values can overlap the other calls
BoNT F protease: blocks Botulinum neurotoxin F light chain protease; inhibition, % at 10 µM; 360,000 compounds, 0.22% hits; AID 588497; Multiplex microsphere protease cleavage assay, flow cytometry; in the data active = inhibition above about 35%, passing the limit was not always enough; inconclusive = no clear call, values can overlap the other calls
MazEF act: increases E. coli MazEF RNase cleavage of RNA | FAM/BHQ RNA-DNA oligo cleavage fluorescence, 5 h | 350,000 compounds, 0.32% hits | activation, % at 20 µM | P0AE70; in the data active = activation above about 50%
Anthrax LF prot: inhibitors of Bacillus anthracis lethal factor protease. multiplex microsphere protease cleavage assay, LF. inhibition, % at 10 µM. 360,000 compounds, 0.12% hits. AID 588501
BoNT A protease: BoNT A light chain protease inhibition | multiplex microsphere protease substrate cleavage, flow cytometry | inhibition, % at 10 µM | 360,000 compounds, 0.17% hits | AID 588499
Numbers stand for hits; i = inactive; ? = inconclusive; nt = no result shown; + = active, no number. Rule as the data show it, unless noted: active = inhibition above about 30%; inconclusive = no clear call, values can overlap the other calls; inactive = below that.

SMILES	Autofluor counter	BoNT F protease	MazEF act	Anthrax LF prot	BoNT A protease
Cc1ccc(NC(=O)CCC(=O)OCC(=O)c2ccc(Oc3ccc([N+](=O)[O-])cc3)cc2)c(C)c1	17075	i	i	i	i
C[C@@H](CO)NC(=O)c1[nH]cnc1C(=O)Nc1cccc(Cl)c1	i	i	i	i	i
O=[N+]([O-])c1ccc(O)c(/C=N/n2c(-c3ccccc3)n[nH]c2=S)c1	i	i	i	i	i
CCOC(=O)c1c(NC(=O)C(C)Sc2cccc[n+]2[O-])sc2c1CCN(Cc1ccccc1)C2 (configuration not stated)	i	i	i	i	45
COC(=O)[C@]12CCCCC=C1N(Cc1ccccc1)C(=O)[C@H](CC(=O)N1CCN(C(=O)c3ccco3)CC1)C2	i	i	nt	i	i
FC(F)(F)c1cc(-c2ccco2)nc(N2CCN(Cc3ccccc3)CC2)n1	21755	i	i	i	i
CC(=O)Nc1ccc(C(=O)N2CCCCC2c2cc(C(=O)N3CCOCC3)no2)cc1 (configuration not stated)	i	i	nt	i	i
Cc1nc(SCC(=O)Nc2ccc(CN3CCCC3)cc2)c2c(C)c(C)sc2n1	i	i	i	i	i
Cc1ccc(C(=O)NC(C)c2ccccc2)o1 (configuration not stated)	22061	i	i	i	i
CCOC(=O)C1=C(CCc2ccccc2)NC(=O)NC1c1ccc(Br)cc1 (configuration not stated)	i	i	i	i	i
COC(=O)CN1C(=S)N(c2ccc(OC)cc2)C(=O)/C1=C/c1cccs1	i	i	i	i	i
CCc1cc2c(=O)c(-c3nc4ccccc4n3C)c(C)oc2c(CN2CCN(CCO)CC2)c1O	i	i	i	i	i
COc1ccc(-c2noc(CCC(N)=O)n2)cc1OC	22164	i	i	i	?
Cc1cccc(NC(=O)c2ccc(NCC3CCCO3)c([N+](=O)[O-])c2)c1 (configuration not stated)	i	i	121	i	i
CCOc1cc(C#N)c(NC(=O)CSc2nnnn2-c2ccc(OC)cc2)cc1OCC	22206	i	i	i	i
CCOC(=O)C(=N/O)/C(C)=N/NC(C)=O	i	46	i	i	i
COc1cc2[nH]c(C)c(-c3ccccc3)c(=O)c2cc1Cl	i	i	nt	i	i
Cc1cc(C(=O)N2CCCC2(C)C(=O)NCC(C)C)nn1C(C)(C)C (configuration not stated)	i	i	nt	i	i
OC(c1ccc(F)c(F)c1)c1nc(-c2cccc(F)c2)cs1 (configuration not stated)	i	i	nt	i	i
Cc1cc(=O)[nH]c(SCC(=O)Nc2nc3c(s2)CCCC3)n1	i	i	i	i	i
CCOc1ccc(C(=O)c2ccc(OCC)c(N)c2)cc1N	16397	i	i	i	i
COc1cccc(N2CCN(C(=S)NCc3ccco3)CC2)c1	16347	i	i	i	i
CCCCCCCCN1C(=O)C(O)=C(C(C)=O)C1c1ccccn1 (configuration not stated)	31940	i	i	i	i
CCOC(=O)N1CCN(C(=O)CN(c2ccc(OCC)cc2)S(C)(=O)=O)CC1	22023	i	i	i	i
CC1(C)NC(=O)N(CC(=O)Nc2nc(-c3ccc(F)cc3)cs2)C1=O	18087	i	i	i	i
SMILES	Autofluor counter	BoNT F protease	MazEF act	Anthrax LF prot	BoNT A protease
Cc1ccc(-n2c(C)cc3c2CC(C)(C)CC3=O)cc1C	i	i	i	i	i
Cc1ccccc1-n1c(=O)cc(N2CCc3ccccc3C2)[nH]c1=O	19487	i	i	i	i
CC(=O)NC(Cc1ccccc1)C(=O)NC1CCN(C(=O)c2ccc([N+](=O)[O-])cc2)CC1 (configuration not stated)	i	i	i	i	i
CC(=O)Nc1cccc(/C(C)=N/NC(=O)c2ccc3c(c2)OCO3)c1	i	i	i	i	i
Nc1ccccc1-c1nc2ccccc2[nH]1	22286	i	i	i	i
N#Cc1ccc(S(=O)(=O)N2CCCCC2c2cc(C(=O)NCc3cccnc3)no2)cc1 (configuration not stated)	i	i	nt	i	i
CCOC(=O)CSc1nnc(CSc2nc3sc4c(c3c(=O)[nH]2)CCC4)n1-c1ccccc1	21953	i	i	i	i
Cc1cccc2cc(C(c3nnnn3CC3CCCO3)N3CCc4ccccc4C3)c(=O)[nH]c12 (configuration not stated)	nt	nt	i	nt	nt
CCCCOc1ccc(C(=O)Nn2cnnc2)cc1	23869	i	i	i	?
N#C/C(C(=O)N1CCOCC1)=C1\Nc2ccccc2S1	20837	i	i	i	i
O=C1NCCN1C(=O)N(c1ccccc1)c1ccccc1	22362	i	i	i	i
C[C@@H]1ON(C)[C@H]2C[C@H]3c4[nH]c5ccc(-c6ccc7c(c6)OCO7)cc5c4CCN3C(=O)[C@@H]12	i	i	i	i	i
CCCCc1nnc(NC(=O)CSc2nc(=O)cc(N)n2-c2cccc(C)c2)s1	16503	i	i	i	i
O=C(/C=N/O)Nc1ccccc1C(=O)O	22836	i	i	i	i
COc1cccc(C(=O)NCC(c2ccco2)N2CCOCC2)c1 (configuration not stated)	i	i	i	i	i
O=C(c1ccc(Br)o1)N(Cc1ccccc1)Cc1ccccc1	i	i	i	i	i
CCOC(=O)c1nc(C)n(-c2cc(Cl)ccc2Cl)n1	19905	i	i	i	i
O=C(OCCNc1ccc(C(F)(F)F)cc1[N+](=O)[O-])c1cc2ccccc2oc1=O	i	i	250.9	i	i
O=C(O)c1ccccc1S(=O)CCO (configuration not stated)	22978	i	i	i	i
Cc1ccc(C(=O)Nc2ccc(N3CCOCC3)nc2)cc1	i	i	i	i	i
O=C(NC1CCCCCCC1)C1c2ccccc2C(=O)N1Cc1ccco1 (configuration not stated)	i	i	i	i	i
O=C(Nc1ccccc1)NC1CS(=O)(=O)CC1O (configuration not stated)	22098	i	i	i	i
Cc1onc(-c2ccccc2)c1C(=O)N1CCN(C/C=C/c2ccccc2)CC1	i	i	i	i	i
COc1ccc(C(C)(C)C)cc1NC(=O)C1CC(=O)N(C2CCCC2)C1 (configuration not stated)	i	i	i	i	i
COc1ccc(OC(F)(F)F)cc1CC1(C)C(=O)Nc2c(Cl)ccc(Cl)c21 (configuration not stated)	i	i	nt	i	i
SMILES	Autofluor counter	BoNT F protease	MazEF act	Anthrax LF prot	BoNT A protease
CN(C)c1nc(N)nc(CSc2nnnn2-c2ccc(Cl)cc2)n1	i	i	nt	i	i
CC1=CCC(C(=O)O)C(C(=O)O)C1 (configuration not stated)	22181	i	i	i	i
COc1ccc(/C=C/C(=O)c2ccc(Cl)cc2)c(OC)c1	18548	i	i	i	i
CCOCCCn1c(SCC(=O)NCc2ccco2)nc2c(sc3ccccc32)c1=O	i	i	i	i	i
COc1cc(NC(=O)CSc2nnc3ccccn23)cc(OC)c1OC	i	i	i	i	i
O=C(NCc1cccnc1)Nc1cccc(NC(=O)NCc2cccnc2)c1	27382	i	i	i	i
Cc1ccsc1CNC(=O)C1(C)CCCN1CC(C)C (configuration not stated)	i	i	nt	i	i
CCc1nnc(NC(=O)CSc2nc3ccccc3o2)s1	22539	i	i	i	i
